An excerpt weighted towards active compounds, which were near 2.9% of everything screened.
ABHD5 PLIN5 PPI: ABHD5-PLIN5 interaction inhibitors, primary screen, cell lysate, split luciferase complementation, luminescence. 360,000 compounds, 0.78% hits. AID 602281, 2012. Split G. princeps luciferase complementation, 4 h. inhibition, % at 4 µM;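 active means inhibition above the mean inhibition across every tested compound plus 3 SD, cut at about 22% in these data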;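 further: 0% = DMSO only wells and the 100% control is not disclosed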
DAGLB inh: DAGLB lipase inhibitors, primary screen, biochemical, fluorescence, HTS; Diacylglycerol lipase-beta (Homo sapiens), Q8NCG7; HEK293T DAGLB membrane lysate, EnzChek fluorogenic substrate; inhibition, % at 5.17 µM; 340,000 compounds, 0.059% hits; in the data active means inhibition above about 34%;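 further: 0% = enzyme with vehicle and 100% = wells lacking enzyme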
Cardio protect: cardioprotection against H2O2-induced cell death, primary screen, uHTS, H9c2 cells, ATPLite luminescence | H9c2 cardiomyocytes, H2O2 injury protection, 2 h | protection from H2O2 cell death, % at 20 µM | 360,000 compounds, 0.63% hits | AID 588492, 2011;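 active means compounds giving at least 50% protection of heart cells from peroxide-induced death in the single-dose screen, raw or plate-pattern-corrected value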;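 further: 0% = DMSO wells with peroxide and 100% = DMSO wells without peroxide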
Rtt109 HAT inh: inhibitors of C. albicans Rtt109/Vps75 HAT, primary screen, biochemical, ThioGlo CoA-SH fluorescence, plate reader | purified Rtt109/Vps75, 4 h | inhibition, % at 34.9 µM | 330,000 compounds, 0.16% hits | AID 540336, 2011;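 active means inhibition of at least 50% in every replicate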
Target sequence (Q5AAJ8 whole entry, looked up): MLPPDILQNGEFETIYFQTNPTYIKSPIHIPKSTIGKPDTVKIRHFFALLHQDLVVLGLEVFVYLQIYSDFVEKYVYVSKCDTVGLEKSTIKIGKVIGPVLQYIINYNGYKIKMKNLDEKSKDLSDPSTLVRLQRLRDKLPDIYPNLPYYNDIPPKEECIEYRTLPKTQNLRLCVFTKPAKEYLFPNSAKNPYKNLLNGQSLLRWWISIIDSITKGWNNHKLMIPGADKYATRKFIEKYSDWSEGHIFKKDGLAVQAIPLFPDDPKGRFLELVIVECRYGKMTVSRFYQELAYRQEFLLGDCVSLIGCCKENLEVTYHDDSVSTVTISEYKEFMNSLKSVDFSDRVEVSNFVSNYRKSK
Myeloid diff 2: induction of myeloid progenitor differentiation, primary screen, cell-based, flow cytometry, MLPCN library | ER-HoxA9 myeloid progenitors, lysozyme-GFP differentiation | calls only at 10 µM | 360,000 compounds, 1% hits | AID 624256, 2012;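 active means normalized GFP-positive differentiation at or above the plate's own cutoff, the solvent-only control mean plus 3 SD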;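 further: cells exposed to compound for four days before flow analysis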
sPLA2-III inh: human group III sPLA2 inhibitors, primary screen, biochemical, QFRET, BODIPY PC-A2 liposome substrate; Group 3 secretory phospholipase A2 (Homo sapiens), Q9NZ20; QFRET BODIPY PC-A2 liposome hydrolysis, fluorescence; inhibition, % at 12.2 µM; 370,000 compounds, 0.56% hits;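 active means inhibition above mean plus 3 SD of compounds lying within the high and low control bounds, cut at about 19% in these data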;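 further: 0% = median of test compound wells and 100% = no enzyme DMSO wells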
Myeloid diff CP1: inducers of myeloid progenitor differentiation, confirmation, cell-based, GFP/Mac1 flow cytometry, cherry pick 01; shares compounds with Myeloid diff 2; ER-HoxA9 myeloid progenitors, GFP/Mac1 double-positive flow; calls only; 2,300 compounds, 2% hits;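 active means share of green or green-and-red cells above 9 and 9% in run 1 or 4 and 3% in run 2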
GFP autofluor: compound fluorescence in myeloid differentiation counter-screen; shares compounds with Myeloid diff 2; ER-HoxA9 myeloid progenitors, no estrogen, GFP autofluorescence flow cytometry; vehicle wells 0%, positive control 100%; fluorescence response, % (test concentration not listed); 2,300 compounds, 7.4% hits;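 active means over 5% cells positive for green fluorescent reporter, or over 2% positive for both it and APC stain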;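 further: range taken on the double positive population between DMSO and positive control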
An asterisk follows results filed as active; i = inactive; . = no result shown; + = active, no number.

SMILES	ABHD5 PLIN5 PPI	DAGLB inh	Cardio protect	Rtt109 HAT inh	Myeloid diff 2	sPLA2-III inh	Myeloid diff CP1	GFP autofluor
COc1ccc(C(=O)NC2CCCCCC2)cc1S(=O)(=O)N1CCCc2ccccc21	2.6	-2.3	-21.3	0.6	i	-3.4	i	0.0
CCCn1cnc2c(Sc3c([N+](=O)[O-])ncn3C)nc(N)nc21	6.7	0.8	11.5	-8.7	i	1.7	.	.
CCCCCCSc1ccc(-c2nc3cnccn3c2NC2CCCCC2)cc1	-2.8	.	.	.	i	-3.1	i	18.4*
CC(=O)Nc1ccc(S(=O)(=O)NC2(C(F)(F)F)N=C(c3ccccc3)NC2=O)cc1 (stereo unspecified)	7.7	-0.6	0.8	-3.8	i	2.4	i	0.0
COc1ccc2c(c1)OC[C@H]1[C@H]2N2C(=O)CN(Cc3ccc(Cl)cc3)C(=O)[C@@]2(C)[C@H]1c1ccccc1	5.8	-5.5	17.3	-3.1	i	1.6	.	.
CC(=O)N/N=C/c1cc(C(C)(C)C)cc(/C=N/NC(C)=O)c1O	-2.1	.	43.3	-21.6	+	-16.5	i	0.0
O=C(/C=C/c1ccccc1)NNC1=NS(=O)(=O)c2ccccc21	0.9	1.4	-3.5	8.4	i	-1.8	.	.
O=C(COC(=O)c1cccs1)NCc1ccc2c(c1)OCO2	5.4	-0.2	2.5	.	+	-3.5	i	0.3
COc1cc(/C=C2\SC(=Nc3ccc(O)cc3)NC2=O)cc(OC)c1OC	.	.	.	.	.	-5.6	.	.
O=[N+]([O-])c1ccccc1N/N=C/c1ccccc1	7.7	3.2	-6.3	5.0	i	7.9	.	.
COC(=O)c1sc2ccccc2c1-n1cccc1C(=O)C(=O)Nc1ccccc1	-8.9	-5.3	-0.4	-1.1	i	-3.1	i	0.0
O=c1[nH][nH]c2c1C(c1ccc(F)cc1)OC(CCc1ccccc1)C2 (stereo unspecified)	-1.8	.	.	.	i	-51.1	.	.
Cc1cc(C(=O)COC(=O)Cc2n[nH]c(=O)c3ccccc23)c(C)n1-c1ccc2c(c1)OCO2	-0.5	-0.6	15.9	9.4	+	-1.8	i	0.7
CC(C)COC(=O)c1ccc2c(c1O)C(=O)c1ccccc1C2=O	6.3	-3.4	-9.7	-0.6	i	4.8	i	6.1*
Cc1cc(C)c(S(=O)(=O)Nc2nnc(C)s2)c(C)c1	4.0	-1.9	-0.5	15.0	i	-4.8	i	0.3
COC(=O)C(Cc1c[nH]c2ccccc12)N1CCS(=O)(=O)CC1 (stereo unspecified)	0.5	-1.0	-3.8	-17.7	i	-11.4	.	.
Cc1ccc(CNC(=O)c2ccc(COc3ccccc3)cc2)cc1	-13.9	-8.2	-3.8	-15.1	i	3.1	.	.
Cc1cccc(NC(=O)Nc2ccc(C)c(C)c2)n1	1.8	2.0	-0.2	3.8	i	-3.5	.	.
CCN1C(=O)/C(=C/C=C2\C=CN(CC)c3ccccc32)SC1=S	-4.5	5.4	-12.6	-4.3	i	13.4	.	.
COc1ccc(C(=O)N[C@H](C(=O)Nc2cccc(S(=O)(=O)N3CCOCC3)c2)C(C)C)cc1	0.9	-2.5	-3.1	.	+	-5.8	i	0.0
COCCCNC(=O)[C@H](Cc1ccccc1)NC(=O)CC[C@H]1O[C@@H](n2ccc(=O)[nH]c2=O)[C@H](O)[C@@H]1O	-9.2	.	1.4	.	i	2.8	.	.
CC(C)(C)c1ccc(C(=O)Nc2ccc(Cl)cc2)cc1	-5.1	-5.7	-13.3	3.6	i	10.2	.	.

Source: PubChem
